High-throughput results: PubChem BioAssay, National Center for Advancing Translational Sciences (NCATS)
Sampled rows, rich in hits. Any-hit rate of the full collection: about 8%.
MARV entry inh: Marburg virus entry inhibition. AID 720532. Potency, µM (series often up to 49.2 µM), for inactives: top-dose activity change, negative = inhibition, hits mostly inhibitors. 18,000 tested, 6.5% active. Marburg virus pseudotype entry/binding inhibition, cell-based
LASV entry inh: blocks Lassa virus binding or cell entry. Lassa virus pseudotyped entry inhibition, cell-based qHTS. Potency, µM (doses to about 49.2 µM), without a hit: at the top dose activity change, negative = inhibition, hits mostly inhibitors. 18,000 tested, 4.1% active
* = called active by the depositor; u = inconclusive; x = no result given; ! = a repeat was not active; [ ] = another dose, or the depositor's remark. Calls come from the whole dose curve; tested in HEK293 cells. % is set by controls: 0 for no effect and ±100 for the full control effect; potency is the fitted concentration of half-maximal effect.

SMILES | MARV entry inh | LASV entry inh
CC(C)(C)NCC(O)c1ccc(O)c(CO)c1 (centres undefined) | 13% | -4%
C1CCC(C(C[C@@H]2CCCCN2)C2CCCCC2)CC1 | 7.9µM* | -26%[17.8 µM]
O=C1C=CC(=C(c2ccc(O)cc2)c2ccc(O)cc2)C=C1 | 13µM* | 8.9µM*
CC(=O)Oc1ccc(C2(c3ccc(OC(C)=O)cc3)Oc3ccccc3NC2=O)cc1 | -21% | 10µM*
CC(=O)N[C@@H](CC(C)C)C(=O)N[C@@H](CC(C)C)C(=O)N[C@H](C=O)CCCN=C(N)N | 0.11µM* | 11%
CC(C)ON(CC(=O)NO)S(=O)(=O)c1ccc(-c2ccccc2)cc1 | 13% | -26%
CC1=C[C@@H](COCc2ccccc2)O[C@@]2(C1)C(=O)N(Cc1ccc(Br)cc1)c1ccccc12 | 4%[8.59 µM] | -10%[8.59 µM]
CCCCCCCCCc1ccc(OCCOCCO)cc1 | u | 11µM*
COC(=O)CC1C(C)(C)C(OC(C)=O)C2[C@H](OC(C)=O)[C@]34O[C@]2(O)[C@]1(C)C3CC[C@]1(C)C4=CC(=O)OC1c1ccoc1 (some centres undefined) | 7.9µM* | u
CN1CC[C@@]23CCCCC2C1Cc1ccc(O)cc13 (some centres undefined) | -14% | 9%
COC(=O)C1=C(C)N(Cc2ccccc2)C(=O)NC1CCc1ccccc1 (centres undefined) | 23%[8.59 µM] | 6%[8.59 µM]
Cc1cc(C(C)(C)CC(C)(C)C)ccc1OCCOCC[N+](C)(C)Cc1ccccc1 | 11µM* | u
CC[C@@]12CCCN3CCc4c(n(c5ccccc45)[C@](O)(C(=O)OC)C1)[C@H]32 | u | -8%
CCCN1CCCC(c2ccc(Nc3nc(Nc4cc(F)ccc4C(N)=O)c4cc[nH]c4n3)c(OC)c2)C1 (centres undefined) | 7.9µM* | u
C=CC[C@@H]1C=C[C@H](ON=C(C)CCN2CCCc3nc(C)c(C)cc32)[C@H](CO)O1 | 23%[8.59 µM] | 4%[8.59 µM]
C[C@@H]1[C@@H]2Cc3ccc(O)cc3[C@@]1(C)CCN2CCc1ccccc1 | 20µM* | u
O=S1(=O)C=CCN1C1CCCC1 | 30% | 8%
CO[C@@H]1[C@@H](O[C@@H]2O[C@H](C)[C@@H](O[C@H]3C[C@@](C)(O)[C@@H](O)[C@H](C)O3)[C@H](N(C)C)[C@H]2O)[C@@H](CC=O)C[C@@H](C)[C@@H](O[C@@H]2CC[C@H](N(C)C)[C@@H](C)O2)/C=C/C=C/C[C@@H](C)OC(=O)C[C@H]1O | u | 10%[17.8 µM]
O=c1c(O)c(-c2ccccc2)oc2cc(O)cc(O)c12 | 35% | 13%
C[C@@H](Cc1ccccc1)NCCC(c1ccccc1)c1ccccc1 | 7.9µM* | u
CCCCCCCC[N+](C)(C)CCCCCCCC | 16µM* | u
CNC(=O)c1cncc(C=Cc2c(C)cccc2C)c1 | u | 35%
O=C(O)c1cc2ccccc2[nH]1 | 3% | 0%
C[C@H](CO)NS(=O)(=O)c1cc(Cl)ccc1F | 19% | 9%
C=C1C(=O)OC2C1CC/C(C)=C/CCC1(C)OC21 (centres undefined) | u | 11µM*
SMILES | MARV entry inh | LASV entry inh
COC(=O)[C@H](Cc1ccccc1)N1C[C@@H](N2CCC[C@@H]2C)C[S+]1(=O)[O-] | 20% | 14%
COc1ccc2c(c1)[C@@]1(OCCC=C[C@@H]1C)C(=O)N2Cc1ccc(F)cc1 | 28%[8.59 µM] | 40%[8.59 µM]
CCN1C(=NCCCOC(C)C)N[C@H](c2ccccc2)[C@H](C(=O)OC)[C@H]1C | 0%[8.59 µM] | 33%[8.59 µM]
COc1cc(C[C@@H]2NCCc3cc(O)c(O)cc32)cc(OC)c1OC | 11% | 4%
CCC1(C2CCN(Cc3cccc4ccccc34)CC2)NC(=O)N(Cc2ccc3c(c2)OCO3)C1=O (centres undefined) | u | -30%
COc1cc2c(cc1OC)[C@@H]1O[C@](c3ccsc3)(C2)Oc2c1c(=O)oc1ccc(F)cc21 | 28%[8.59 µM] | 11%[8.59 µM]
CC(=O)N1C(=O)NC(C)=C(C#N)C1c1ccccc1 (centres undefined) | -10%[8.59 µM] | 11%[8.59 µM]
NC[C@@H](O)c1ccc(O)c(O)c1 | u | 8%
OC1(c2cccnc2)CCN(Cc2ccc3c(c2)CN(Cc2ccc(Cl)cc2)CCO3)CC1 | 4% | 6%
COCOc1c2c(c(OCOC)c3c(OCOC)cccc13)C(=NNS(C)(=O)=O)C1=C2CCCC1 | 1%[8.59 µM] | -3%[8.59 µM]
Cc1nc(-c2ccc(-c3ccc(C(=O)N4CCc5cc6c(cc54)C4(CCN(C)CC4)CO6)cc3)c(C)c2)no1 | 10µM* | 28µM*
CCN1CCN(c2cc(-c3ccc(F)cc3)c3c(n2)CCCCCC3)CC1 | 7.9µM* | 13µM*
COC(=O)C1=C(C(=O)OC)[C@@H]2Nc3ccccc3[C@@]23C[C@@H](C(=O)OC)N(C(=O)NCCBr)C3=N1 | 78%[8.59 µM] | -11%[8.59 µM]
CN(C)Cc1c[nH]c2ccccc12 | 6% | -2%
CCN1CCCC1CNC(=O)c1cnn(-c2nccc(-c3cc4ccccc4o3)n2)c1C1CC1 (centres undefined) | u | -18%
CC(=O)OC1C[C@@]2(C)C(c3ccoc3)C[C@H]3O[C@@]32[C@@]2(C)C(=O)C(O)=C3C(C)(C)C(=O)C=C[C@]3(C)C12 (some centres undefined) | 2.5µM* | u
C[C@H]1C[C@@H](C)O[C@@]2(C1)C(=O)N(Cc1ccc(F)cc1)c1ccccc12 | 28%[8.59 µM] | 16%[8.59 µM]
O=C(Nc1ccc(O)c2c(=O)cc(-c3ccccc3Cl)oc12)c1ccc(Cl)cc1Cl | -7% | -8%
O=c1cc(-c2ccc(O)cc2)oc2cc(O)c([C@@H]3O[C@H](CO)[C@@H](O)[C@H](O)[C@H]3O)c(O)c12 | 10% | -7%
CCOc1ccc2c(-c3ccnc(Nc4cc(OC)cc(C(F)(F)F)c4)n3)cnn2n1 | 6.3µM* | x
Oc1cc2c(cc1O)[C@H]1c3ccc(O)c(O)c3OC[C@@]1(O)C2 | u | -14%
CN(Cc1cc(Br)cc(Br)c1N)C1CCCCC1 | u | 28µM*
CC(=O)C1=C(C)N(Cc2ccccc2)C(=O)NC1CCc1ccccc1 (centres undefined) | 14%[8.59 µM] | x
COc1ccc(CCN(C)CCc2ccc(OC)c(OC)c2)cc1OC | -29% | -13%
COc1ccc(/C=C/C(=O)c2ccc(O)cc2O)cc1 | 4% | 11%
COCCOC(=O)C1=C(C)NC(C)=C(C(=O)OC/C=C/c2ccccc2)C1c1cccc([N+](=O)[O-])c1 (centres undefined) | 6.3µM* | 13µM*
